Screening data deposited in PubChem BioAssay by PCMD.
Sampled rows, rich in hits. Any-hit rate of the full collection: about 0.61%.
C1s inh: blocks human complement C1s protease activity. P09871. purified C1s, fluorogenic AMC substrate, pooled mixtures. mean inhibition % of two 10-compound mixtures (hits give high values), % at 5 µM (by protocol). 62,000 tested, 0.16% active. AID 538;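 active = inhibition above 20% in each of the two 10-compound mixture wells holding the compound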;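 note: 0% = enzyme wells lacking compound mixture and 100% = no-enzyme blank wells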
FXIIa inh mix: blocks human factor XIIa in pooled compound mixtures. 62,000 tested, 0.2% active. inhibition, % at 5 µM. AID 684. purified FXIIa, fluorogenic substrate. P00748;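 note: 0% = enzyme without compound and 100% = no enzyme blank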
Cathepsin G inh: cathepsin G (human) inhibition | AID 581 | 62,000 tested, 0.2% active | P08311 | purified enzyme, AMC-tetrapeptide fluorescence, pooled mixtures | inhibition, % at 5 µM (by protocol);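 active = inhibition above 20% in each of the two mixture wells holding the compound; inactive = inhibition of 20% or less in either well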;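 note: 0% = enzyme control without mixture and 100% = blank lacking enzyme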
FXIa mix inh: blocks human factor XIa in pooled compound mixtures | purified FXIa, fluorogenic substrate | inhibition, % at 5 µM | 62,000 tested, 0.19% active;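 note: each value is inhibition by a whole ten-compound pool holding the compound; 0% = enzyme with no mixture and 100% = wells lacking enzyme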
Target sequence (P03951 19-387 limits assumed): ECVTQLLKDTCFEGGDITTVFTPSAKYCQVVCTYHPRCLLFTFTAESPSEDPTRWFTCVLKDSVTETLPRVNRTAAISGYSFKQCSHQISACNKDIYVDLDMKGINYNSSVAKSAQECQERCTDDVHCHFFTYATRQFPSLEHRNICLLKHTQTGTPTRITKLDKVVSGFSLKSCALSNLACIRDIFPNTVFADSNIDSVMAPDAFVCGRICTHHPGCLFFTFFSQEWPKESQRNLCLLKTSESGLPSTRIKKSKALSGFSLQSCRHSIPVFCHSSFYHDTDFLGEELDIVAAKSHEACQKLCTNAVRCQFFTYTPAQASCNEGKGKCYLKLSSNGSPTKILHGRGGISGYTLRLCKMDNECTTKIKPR
Target sequence (P03951 388-625 limits assumed): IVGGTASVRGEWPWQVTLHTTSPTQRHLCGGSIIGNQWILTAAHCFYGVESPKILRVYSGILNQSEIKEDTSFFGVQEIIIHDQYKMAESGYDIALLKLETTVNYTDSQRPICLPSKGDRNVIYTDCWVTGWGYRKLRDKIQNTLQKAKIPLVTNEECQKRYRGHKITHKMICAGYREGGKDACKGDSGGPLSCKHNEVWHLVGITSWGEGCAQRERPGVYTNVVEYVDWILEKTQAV
Numbers without * were called inactive; . = no result shown. Cut-off read from the data, not from the text of the source, unless noted: active = inhibition above about 20% (passing the limit was not always enough); inactive = the rest.

SMILES | C1s inh | FXIIa inh mix | Cathepsin G inh | FXIa mix inh
CCOC(=O)N1CC=C2C(C#N)=C(N)C(C#N)(C#N)[C@H](c3ccccc3OCC)[C@H]2C1 | 64* | 4 | 10 | 6
O=C(Oc1ccc(-n2cnnn2)cc1)c1ccco1 | 31* | 3 | 11 | 7
CCC(C)[C@@H](NC(=O)OC(C)(C)C)c1nnc(S(=O)(=O)Cc2cccc(C)c2)o1 (stereo partly drawn) | 15 | 12 | 10 | 21*
CC(C)N1C(=O)CCC1C(=O)NCc1ccccc1Cl (stereo not drawn) | -1 | -3 | -1 | 2
CCCCC(=O)Nc1ccc(NC(=O)c2cc(OC)c(OC)c(OC)c2)cn1 | -31 | -10 | 3 | 2
Nc1cc(N)nc(SCCOc2ccccc2F)n1 | 30 | 2 | 14 | 77*
COc1ccc(C2C=C(c3ccccc3)Nc3nc(CCCO)nn32)cc1 (stereo not drawn) | -26 | 9 | 10 | 41*
CCn1c(SCCC(=O)Nc2ccccc2)nnc1-c1ccc(OC)cc1 | 13 | -1 | 8 | 2
COc1ccccc1C1NC(=O)NC(C)=C1C(C)=O (stereo not drawn) | 0 | 72* | 2 | 12
COc1ccccc1-c1cc(C(=O)NCc2ccc(Cl)cc2)no1 | -10 | 4 | 46* | 3
Cc1cc(C)n2c(SCc3ccc(C#N)cc3)nnc2n1 | 0 | 1 | -1 | 4
CCCN1C(=O)c2cc(C(=O)NC3CCCCCC3)ccc2C1O (stereo not drawn) | -16 | 10 | -1 | 5
O=C(O)CCCC(=O)Nc1ccccc1C(=O)O | 49* | 1 | 10 | 7
COc1ccccc1N=Cc1nc(-c2ccccc2)oc1OC(C)=O | 9 | 6 | 26* | 50*
COc1ccc(CC(=O)OCc2cc3ccc(C)cc3[nH]c2=O)cc1 | -2 | 1 | 0 | 8
O=C(NCc1ccco1)N1c2ccccc2Sc2ccccc21 | -2 | 7 | -3 | 4
CC1(C)C(=O)OC(c2cccs2)C(C)(C)C1=O (stereo not drawn) | 4 | -28 | 1 | 28
CC(C)COP(=O)(c1ccc(N(C)C)cc1)C(O)c1ccccn1 (stereo not drawn) | 12 | 48* | 9 | 7
COc1ccccc1-c1cc(C(=O)NCc2ccc(F)cc2)no1 | 44 | 5 | . | 11
Cc1c(NC(=O)C2Cc3ccccc3CN2C(=O)c2ccco2)c(=O)n(-c2ccccc2)n1C (stereo not drawn) | 21* | -9 | 14 | 7
Nc1nc(Cn2nnc(-c3ccccc3Cl)n2)nc(N2CCOCC2)n1 | 2 | 21* | 0 | 3
CCCNC(=O)c1c(N)n(-c2cc(OC)cc(OC)c2)c2nc3ccccc3nc12 | -52 | -18 | -7 | -3
Nn1c(SCc2nc3ccccn3c2Br)nnc1-c1cccnc1 | 8 | 5 | 8 | 8
CCCC(=O)Nc1nc2ccc(S(N)(=O)=O)cc2s1 | 2 | 22* | -5 | 3
O=C(c1ccco1)N1C(=O)c2cccc3cccc1c23 | 25* | 5 | 15 | 4
SMILES | C1s inh | FXIIa inh mix | Cathepsin G inh | FXIa mix inh
CCCCn1c(SCC(N)=O)nnc1-c1ccco1 | -5 | -17 | -4 | 4
O=C(CC1Oc2ccccc2NC1=O)NCCCN1CCN(C2CCCCC2)CC1 (stereo not drawn) | -12 | 4 | -4 | 2
CCOC(=O)C(C)On1c(SC(C)C(=O)OCC)nc2ccccc2c1=O (stereo not drawn) | -7 | 49* | 1 | 12
CCOC(=O)CSc1nnc(CNC(=O)Cc2ccccc2)n1C | -19 | 13 | -4 | 26
CC1Cc2ccccc2N1C(=O)CSc1nc2c(c(=O)n(C)c(=O)n2C)n1Cc1ccccc1 (stereo not drawn) | -4 | 8 | 1 | 10
COC(=O)c1[nH]c2ccc(C)cc2c1NC(=O)CN1CCCCC1C (stereo not drawn) | -33 | 2 | -1 | 2
COc1ccc(N2C(=O)C3CCCN3C2c2cccc(C)c2)cc1Cl (stereo not drawn) | -27 | 23* | 3 | 3
O=C(CSc1nnc2sc3ccccc3n12)c1ccco1 | 14 | 4 | 3 | 7
O=C(NCc1ccc2c(c1)OCO2)c1cccc(N2CCCC2=O)c1 | 15 | 27* | 11 | 5
N#Cc1nc(-c2ccc(OCc3ccccc3)cc2)oc1NCc1cccnc1 | 1 | 3 | 2 | 23
OC(COc1ccc(C2C=CCC2)cc1)CN1CCCCC1 (stereo not drawn) | -13 | 4 | 0 | 1
CC(NC(=O)c1ccccc1NC(=O)c1ccco1)c1ccccc1 (stereo not drawn) | 6 | 7 | 8 | 24*
